Reference: PubChem BioAssay AID686979 (National Center for Advancing Translational Sciences (NCATS), 2013)
The campaign covered roughly 420,000 compounds. About 50,000 (12%) were called active. Roughly 26% stayed inconclusive and do not appear here. Calls come from the whole dose curve; as a rule, active = well fitted inhibition curve with a large enough effect; inconclusive = small, poorly fitted or top-dose-only effect; inactive = flat fitted curve, though single readings scatter. What follows is part of a selection rich in actives, with near analogues and random picks from the rest.

Test: qHTS for Inhibitors of human tyrosyl-DNA phosphodiesterase 1 (TDP1): qHTS in cells in presence of CPT; note: nearly all actives have a fitted effect of over 55% in size
Settings: chicken DT40 Tdp1-/-;hTDP1 cells + 20 nM CPT, ATP luminescence, 48 h; series mostly up to 46.2 µM; activity change, negative = growth inhibition: at the top concentration
How it was run: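 Chicken DT40 Tdp1-/- cells complemented with human TDP1, 400 cells/well, exposed to compounds plus 20 nM camptothecin for at least 48 h at 37 C; viability read as ATP content by CellTiter-Glo luminescence.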
% is set by controls: 0 for no effect and ±100 for the full control effect; potency is the fitted concentration of half-maximal effect.

SMILES	activity change, negative = growth inhibition	Potency
Cc1cc(NC(=O)[C@H](C)NC(=O)c2ccco2)ccc1Br	-7.75% (inactive)	
Cc1cc(C)n2nc(C(=O)Nc3cccc(S(=O)(=O)N4CCOCC4)c3)nc2n1	-1.26% (inactive)	
CC(Oc1ccc2c(-c3ccccc3)cc(=O)oc2c1)C(=O)NC(Cc1c[nH]c2ccccc12)C(=O)O (stereo not given)	6.52% (inactive)	
C[C@@H]1CN([C@H](C)CO)C(=O)c2cc(Br)cnc2O[C@@H]1CN(C)Cc1cncnc1	-9.96% (inactive)	
CCOC(=O)Cc1csc(NC(=O)C(C)(C)C)n1	-0.25% (inactive)	
O=C(c1ccc(NS(=O)(=O)c2ccc3[nH]c(=O)[nH]c3c2)cc1)N1CCCCC1	5.76% (inactive)	
Cc1cccc(N2CCN(C(=O)c3cc4c(=O)[nH]c5ccccc5c4n3C)CC2)c1C		18.4 µM (active)
CN(C)c1ccc(NC(=O)CSc2n[nH]c(-c3ccco3)n2)cc1	0.483% (inactive)	
CC1CCCCN1Cc1c(O)ccc2c(=O)c(-c3cccc(Cl)c3)c(C(F)(F)F)oc12 (stereo not given)	-14.3% (inactive)	
COC(=O)c1c(C)oc(C)c1S(=O)(=O)NCc1ccc(Cl)cc1	-20.3% (inactive)	
CCCCCCc1cc2cc(-c3nnc(-c4ccccc4)o3)c(=O)oc2cc1O		14.6 µM (active)
Cc1ccc(COc2ccc(C(=O)NN)cc2)cc1	-28.6% (inactive)	
CC(=O)CCC(=O)c1ccc2ccccc2c1	5.57% (inactive)	
COc1ccc(C(C)NC(=O)C2CCCC2)cc1 (stereo not given)	28% (inactive)	
O=C(OCc1nnc(-c2ccccc2)o1)c1cc(=O)[nH]c2ccccc12	-0.538% (inactive)	
Cc1ccc(S(=O)(=O)N(C)C)cc1NC(=O)CN1c2cccc3cccc(c23)S1(=O)=O	-24.2% (inactive)	
Cc1cccc(OCC(=O)OCC(=O)Nc2ccc(Cl)cn2)c1	0.866% (inactive)	
CC(=O)Nc1ccc(S(=O)(=O)N2CCSCC2)cc1	-3.56% (inactive)	
CN1C(=O)/C(=C/c2ccc(C(=O)NC3CCCC3)cc2)Oc2ccccc21		13 µM (active)
COC(=O)c1ccc(C)c(NC(=O)Cn2c(C)csc2=O)c1	-8.88% (inactive)	
COc1cc(NC(=O)c2nn(-c3ccc(C)cc3)c(=O)c3c2c2ccccc2n3C)cc(OC)c1OC	-3.89% (inactive)	
COc1ccccc1-n1c(C)nc2cc(C(=O)NCc3ccc4c(c3)OCO4)ccc21	-2.89% (inactive)	

SMILES	activity change, negative = growth inhibition	Potency
CCCN1C(=O)C(O)(CC(=O)c2ccc(CC)cc2)c2cc(Br)ccc21 (stereo not given)		7.31 µM (active)
COc1ccc(C)cc1S(=O)(=O)Nc1cccc(Cl)c1Cl	-10.9% (inactive)	
O=C(NC1CC1)C1=C[C@H](c2coc3ccccc3c2=O)C[C@H](OCCCCO)O1	-8.12% (inactive)	
C[C@H](NC(=O)C1CC(=O)N(c2ccc3c(c2)OCCO3)C1)C(=O)N1CCC(C(=O)O)CC1 (stereo not given in full)	-0.349% (inactive)	
Cc1ccnc(SC2CC(=O)N(c3ccccc3)C2=O)n1 (stereo not given)	-4.69% (inactive)	
O=C(NCCO)C(=O)NCC(c1ccc2c(c1)OCO2)N1CCN(c2ccc(F)cc2)CC1 (stereo not given)	2.47% (inactive)	
CCN(C(=O)CSc1nnc(-c2ccc(OC(F)F)cc2)n1N)C1CCS(=O)(=O)C1 (stereo not given)	-1.93% (inactive)	
COc1ccc(C(=O)NC2CC2)cc1OC1CCN(Cc2cnn(C)c2)CC1	-4.23% (inactive)	
CC1CCN(C(=O)Cn2nnnc2CN2CCOCC2)CC1	14.7% (inactive)	
Cc1cc(C)cc(NC(=O)CSc2ccccc2)c1	-19.7% (inactive)	
CC(C)N(C(=O)Cn1cc(SCC(=O)N2CCCC2)c2ccccc21)C(C)C	10.2% (inactive)	
Cc1cc(=O)cc(C)n1-c1ccc(Cl)c(Cl)c1	0.528% (inactive)	
Cc1ccc(-c2ccc(=O)n(CC(=O)NCCCN3CCCCC3)n2)cc1	-0.122% (inactive)	
Cc1cc(-c2ccccc2)nc(N2CCC(C(=O)NC34CC5CC(CC(C5)C3)C4)CC2)n1	-20% (inactive)	
CN1OC[C@@H]2CN(C(=O)C(C)(C)C)[C@H](c3ccc(-n4ccnc4)cc3)C[C@@H]21	-11.7% (inactive)	
CCc1ccc(CN2C(=O)c3ccccc3C2C(=O)NCC2CCCO2)cc1 (stereo not given)	6.59% (inactive)	
COc1ccc2oc(=O)c(C(=O)NCc3ccccn3)cc2c1	2.36% (inactive)	
COc1ccc(C(=O)OCC(=O)c2ccc(C)c(S(=O)(=O)N3CCOCC3)c2)cc1OC		18.4 µM (active)
COc1ccccc1N(CC(=O)N/N=C(\C)c1ccccc1O)S(=O)(=O)c1ccc(C)cc1	-94.3% (inactive)	
CCCCNC(=O)Cn1nc(C)c(S(=O)(=O)N2CCOCC2)c1C	-16.1% (inactive)	
O=C1CC(c2ccccc2)C(c2ccccc2)=NN1 (stereo not given)	-12.2% (inactive)	
CCOc1ccccc1C(=O)Nc1ccc(S(=O)(=O)N2CCCCC2c2cccnc2)cc1 (stereo not given)		18.4 µM (active)

SMILES	activity change, negative = growth inhibition	Potency
O=C(Cc1ccc(NC(=O)C2CCCN(C(=O)CCc3ccccc3)C2)cc1)Nc1ccc(C(=O)N2CCOCC2)cc1 (stereo not given)		23.1 µM (active)
COc1cccc(C(=O)NNC(=O)c2cccc(F)c2)c1	0.0986% (inactive)	
CCC(C(=O)NC(C)(C)C)n1c(-c2ccccc2)nc2ccccc21 (stereo not given)		20.6 µM (active)
COC(=O)C1CCN(C(=O)NC2CC(=O)N(c3ccc4c(c3)OCCO4)C2)CC1 (stereo not given)	1.67% (inactive)	
CCN(CC)CCCSc1nc2ccccc2s1	18.1% (inactive)	
CCOc1ccc(NC(=O)C2CCCN(C(=O)Nc3ccccc3)C2)cc1 (stereo not given)	0.551% (inactive)	
COCCn1c(CCC(=O)Nc2cc(C)ccc2C)nc2cccnc21	-9.25% (inactive)	
CCOc1ccc(N/C=C/C(=O)c2cc(OC)c(OC)c(OC)c2)cc1		14.6 µM (active)
CC(=O)c1nnn(-c2ccc(Cl)cc2C#N)c1C	0% (inactive)	
CCOC(=O)[C@H]1[C@H]2COc3ccc(Br)cc3[C@@H]2N2C(=O)CN(C)C(=O)[C@@]12C	-17.3% (inactive)	
CCCNC(=O)c1c(N)n(-c2ccc(S(N)(=O)=O)cc2)c2nc3ccccc3nc12	-3.73% (inactive)	
CCOc1ccccc1N(CC)C(=O)Nc1cn(C)c(=O)c2ccccc12	-28.1% (inactive)	
O=C(O)c1ccc(/C=C2\SC(=S)N(NC(=O)c3ccc(Br)cc3)C2=O)cc1	-6.8% (inactive)	
COc1ccc(NC(=O)C2(C)Cc3c(-c4ccc(C(N)=O)cc4)ccnc3O2)cc1 (stereo not given)	-10% (inactive)	
CC(C)(C)NC(=O)C(=O)NCc1ccncc1	36.2% (inactive)	
N#CCSc1nc2c(c(=O)n1Cc1ccccc1)C1(CCCC1)Cc1ccccc1-2		16.4 µM (active)
O=C(Nc1cccc2cccnc12)c1cccc(Cl)c1	-16.5% (inactive)	
O=C(NCCc1ccccc1)c1cnc2sc(N3CCCC3)nn2c1=O		16.4 µM (active)
CCCS(=O)(=O)NCc1c(C)ncc2c1CCN(C(=O)c1ccc(F)c(F)c1)C2	-3.77% [at 9.04 µM] (inactive)	
Oc1ccc2ccccc2c1N=Nc1nccs1		1.16 µM (active)
O=C(/C=C/c1ccccc1[N+](=O)[O-])OC1CCCCC1=O (stereo not given)	-14.9% (inactive)	
